The target in assay [1] is Estrogen receptor beta (Homo sapiens) (UniProt Q92731). Kind of assay: qHTS assay to identify small molecule agonists of the estrogen receptor beta (ER-beta) signaling pathway (AID 1259377; active = well fitted activation curve with a large enough effect in the signal ratio in the repeat runs, not every such curve was filed as active; the % refers to the signal ratio). The method, boiled down: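 qHTS in ER-beta-UAS-bla HEK293T cells: 6 hr settling, then 16 hr compound at 37C, then LiveBLAzer substrate 2 h at RT before fluorescence reading.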
Chain of Estrogen receptor beta (Homo sapiens) (Q92731 whole entry, looked up): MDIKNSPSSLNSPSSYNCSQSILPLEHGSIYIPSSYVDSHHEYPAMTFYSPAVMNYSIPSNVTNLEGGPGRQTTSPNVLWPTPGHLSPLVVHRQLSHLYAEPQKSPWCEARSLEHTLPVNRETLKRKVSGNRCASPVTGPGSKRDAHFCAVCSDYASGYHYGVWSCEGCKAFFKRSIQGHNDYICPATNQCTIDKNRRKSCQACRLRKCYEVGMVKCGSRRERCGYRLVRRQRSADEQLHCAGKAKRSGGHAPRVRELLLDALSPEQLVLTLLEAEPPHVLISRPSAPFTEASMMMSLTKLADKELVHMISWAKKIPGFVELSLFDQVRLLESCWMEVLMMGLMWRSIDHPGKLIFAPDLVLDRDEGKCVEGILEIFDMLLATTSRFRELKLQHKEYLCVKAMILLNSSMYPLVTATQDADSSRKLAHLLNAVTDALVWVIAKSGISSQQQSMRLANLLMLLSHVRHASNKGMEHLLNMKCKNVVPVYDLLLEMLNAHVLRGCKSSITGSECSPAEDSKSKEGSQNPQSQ
Assay [2] shares this target. Kind of assay: qHTS assay to identify small molecule antagonists of the estrogen receptor beta (ER-beta) signaling pathway (AID 1259378; active = well fitted inhibition curve with a large enough effect in the signal ratio in the repeat runs, not every such curve was filed as active; the % refers to the signal ratio). The gist of the method:
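ER-beta-UAS-bla HEK293T (GripTite) cells in 2% charcoal-stripped FBS medium were preincubated 6 hr at 37C, dosed with compound, then stimulated with 1 nM E2 (final) for 16 hr; beta-lactamase reporter read by B/G FRET fluorescence after 2 hr substrate loading.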

Assay [3] is described as follows: qHTS assay to identify small molecule agonists of the androgen receptor (AR) signaling pathway in the presence of an antagonist - cell viability counter screen (AID 1259379). Also: nearly all actives have a fitted effect of over 25% in size. Also: potency is read from the fitted curve at half-maximal effect. The gist of the method: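 MDA-kb2 viability measured by CellTiter-Fluor fluorescence in the same wells as the luciferase signal; nilutamide 3.0uM final; 15-point compound titration; 16 hr at 37C.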

A short description of assay [4]: qHTS assay to identify small molecule antagonists of the estrogen receptor beta (ER-beta) signaling pathway - cell viability counter screen (AID 1259382). Also: series mostly up to about 92 µM; nearly all actives have a fitted effect of over 55% in size. The gist of the method: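 Readout: luminescence, CellTiter-Glo, same wells as bla assay. System: ER-beta-UAS-bla GripTite HEK293T, 2% charcoal-stripped FBS. Exposure: compounds plus 1nM 17-beta-estradiol, 16 hr, 37C.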

Assay [5] is described as follows: qHTS assay to identify small molecule agonists or antagonists of the thyroid stimulating hormone receptor (TSHR) signaling pathway - wild type cell line counter screen (AID 1259384; calls by dose curve). The gist of the method:
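Wild-type HEK293 cells were plated 18 h at 37 C/5% CO2, pin-dosed with compound plus Ro20-1724 medium, held 30 min at room temperature, then given cAMP-d2 and anti-cAMP-cryptate; fluorescence was read after 1 h. Fifteen concentrations, triplicate.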

In assay [6] the target is Thyrotropin receptor (Homo sapiens) (UniProt P16473). The experiment in a line: qHTS assay to identify small molecule antagonists of the thyroid stimulating hormone receptor (TSHR) signaling pathway (AID 1259385; calls by dose curve; also: nearly all actives have a fitted effect of over 20% in size). The gist of the method:
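TSHR-HEK293 cells were plated and held 18 h at 37C/5% CO2, then given compound plus Ro20-1724 and stimulated with TSH at 1.5 ng/mL final. After 30 min at room temperature, cAMP was detected with cAMP-d2/anti-cAMP-cryptate (1 h) by fluorescence.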

A short description of assay [7]: qHTS assay to identify small molecule agonists of the estrogen receptor alpha (ER-alpha) signaling pathway in the presence of an antagonist - cell viability counter screen (AID 1259386).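 Also: cells exposed to compounds for 22 h at 37 °C before the viability read; nearly all actives have a fitted effect of over 30% in size.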 Also: potency is read from the fitted curve at half-maximal effect. The gist of the method:
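The test measures whether compounds kill ER-alpha reporter cells (VM7Luc4E2) under antagonist co-treatment (ICI-182,780, 10.0nM). Fluorescence from CellTiter-Fluor is read after a 22hr exposure.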

The target in assay [8] is Progesterone receptor (Homo sapiens) (UniProt P06401). The experiment in a line: qHTS assay to identify small molecule agonists of the progesterone receptor (PR) signaling pathway (AID 1346784; calls by dose curve; also: nearly all actives have a fitted effect of over 30% in size). The gist of the method: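 Fluorescence from LiveBLAzer B/G FRET substrate cleavage (2 hr, RT) reported PR activation in PR-UAS-bla HEK 293T cells treated 16 hr at 37C/5% CO2 with compounds; medium contained 2% charcoal-stripped FBS.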
Chain of Progesterone receptor (Homo sapiens) (P06401 whole entry, looked up): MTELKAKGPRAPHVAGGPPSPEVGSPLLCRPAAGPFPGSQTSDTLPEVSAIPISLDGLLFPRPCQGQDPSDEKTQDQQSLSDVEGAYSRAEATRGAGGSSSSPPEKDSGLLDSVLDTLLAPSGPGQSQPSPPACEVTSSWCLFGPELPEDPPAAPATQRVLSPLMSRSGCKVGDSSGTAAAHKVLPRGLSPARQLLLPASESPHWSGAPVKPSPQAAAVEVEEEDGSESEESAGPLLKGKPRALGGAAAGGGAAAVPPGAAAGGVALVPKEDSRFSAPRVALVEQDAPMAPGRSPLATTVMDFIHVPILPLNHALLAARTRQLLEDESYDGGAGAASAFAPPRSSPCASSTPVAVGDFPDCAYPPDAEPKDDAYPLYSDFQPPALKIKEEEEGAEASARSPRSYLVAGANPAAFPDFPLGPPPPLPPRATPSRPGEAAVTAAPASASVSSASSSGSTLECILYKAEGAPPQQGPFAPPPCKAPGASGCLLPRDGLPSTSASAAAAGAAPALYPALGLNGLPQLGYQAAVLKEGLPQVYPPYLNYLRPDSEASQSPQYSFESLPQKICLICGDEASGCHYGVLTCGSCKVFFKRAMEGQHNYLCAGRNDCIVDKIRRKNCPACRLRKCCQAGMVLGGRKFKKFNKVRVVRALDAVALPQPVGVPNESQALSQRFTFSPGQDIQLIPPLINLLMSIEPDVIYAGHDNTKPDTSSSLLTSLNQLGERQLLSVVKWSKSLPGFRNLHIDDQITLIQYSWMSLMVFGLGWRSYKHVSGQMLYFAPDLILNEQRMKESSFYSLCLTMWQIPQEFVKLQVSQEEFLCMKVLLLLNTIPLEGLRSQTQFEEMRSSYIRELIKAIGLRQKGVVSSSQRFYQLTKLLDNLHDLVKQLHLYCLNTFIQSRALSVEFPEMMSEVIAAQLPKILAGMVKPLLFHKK

Assay [9] shares this target. The experiment in a line: qHTS assay to identify small molecule antagonists of the progesterone receptor (PR) signaling pathway (AID 1346795; active = well fitted inhibition curve with a large enough effect in the signal ratio in the repeat runs, not every such curve was filed as active; the % refers to the signal ratio; also: potency is read from the fitted curve at half-maximal effect). The method, boiled down: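 Fluorescence intensity measured 2 hr after adding beta-lactamase FRET substrate to PR-UAS-bla HEK293T cells that had been co-treated 16 hr with compound and 1 nM R5020 (final concentration) in 2% charcoal-stripped FBS.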

Assay [10] is described as follows: qHTS assay to identify small molecule antagonists of the progesterone receptor (PR) signaling pathway - cell viability counter screen (AID 1346798). Also: series mostly up to about 92 µM; nearly all actives have a fitted effect of over 50% in size. The method, boiled down: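 CellTiter-Glo luminescence; PR-UAS-bla HEK293T, 3,000 cells/well; compound + R5020, 16 hr, 37C/5% CO2; 30 min RT before read.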
Assay [11] is described as follows: qHTS assay to identify small molecule antagonists of the TGF-beta/Smad signaling pathway - cell viability counter screen (AID 1346824). Also: nearly all actives have a fitted effect of over 50% in size. The gist of the method:
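SBE-bla HEK 293T cells were plated overnight at 37 C, then given compounds in DMSO plus TGF-beta1 (added as 0.25 ng/mL solution) for 5 hr. After the bla read, CellTiter-Glo was added to the same wells and luminescence read after 30 min at room temperature.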

Assay [12] can be described thus: qHTS assay to identify small molecule agonists of the TGF-beta/Smad signaling pathway - cell viability counter screen (AID 1346829). Also: top concentration of the series differs between compounds; nearly all actives have a fitted effect of over 45% in size. The method, boiled down: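 Tox21 qHTS format: SBE-bla HEK 293T cells treated with DMSO-dissolved compounds for 5 hr; CellTiter-Glo luminescence after 30 min at room temperature.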
Assay [13] in a line: qHTS assay to identify small molecule agonists of the TGF-beta/Smad signaling pathway (AID 1346859; active = well fitted activation curve with a large enough effect in the signal ratio in the repeat runs, not every such curve was filed as active; the % refers to the signal ratio; also: series mostly up to about 77 µM). The method, boiled down: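 After overnight seeding, SBE-bla HEK 293T cells are dosed with compounds in DMSO and kept 5 hr at 37 C, 5% CO2. LiveBLAzer-type FRET substrate is then applied for 2 hr at room temperature.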
Assay [14] has as its target Thyrotropin-releasing hormone receptor (Homo sapiens) (UniProt P34981). The experiment in a line: qHTS assay to identify small molecule antagonists of the thyrotropin-releasing hormone receptor (TRHR) signaling pathway (AID 1346877; active = well fitted inhibition curve with a large enough effect in the repeat runs, not every such curve was filed as active; also: series mostly up to about 51 µM). The gist of the method: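 Overnight-plated (18 h, 37 °C) HEK293 cells expressing TRHR were dye-loaded 2 h, treated with compound, then stimulated with TRH at 1 nM final. Fluorescence intensity was captured every second for 3 min.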

The target is the same in assay [15]. The experiment in a line: qHTS assay to identify small molecule agonists of the thyrotropin-releasing hormone receptor (TRHR) signaling pathway (AID 1346891; calls by dose curve;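 also: HEK293 cells expressing TRHR with calcium dye readout; series mostly up to about 58 µM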). The method, boiled down: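 Compounds were tested as agonists at 15 concentrations, in triplicate, on TRHR-Hek293 cells; calcium-sensitive dye fluorescence was recorded for 3 min following addition.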
Assay [16] can be described thus: Human pregnane X receptor (PXR) small molecule agonists, qHTS cell viability counter screen (AID 1346977). Also: nearly all actives have a fitted effect of over 50% in size. Also: potency is read from the fitted curve at half-maximal effect. The method, boiled down:
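Viability counter screen: CellTiter-Fluor signal in PXR-Luc HepG2 cells, 24hr compound exposure, 37C, 5% CO2.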

A short description of assay [17]: qHTS assay to identify small molecule agonists of the estrogen receptor beta (ER-beta) signaling pathway - cell viability counter screen (AID 1259380). Also: nearly all actives have a fitted effect of over 30% in size. The method, boiled down: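 Measured: luminescence from CellTiter-Glo after 30 min at room temperature, added to wells already read for the LiveBLAzer FRET reporter (2 hr substrate); ER-beta-UAS-bla HEK293T cells had 16 hr compound treatment at 37C, 5% CO2.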

For assay [18], the target named is Estrogen receptor (Homo sapiens) (UniProt P03372). The experiment in a line: qHTS assay to identify small molecule agonists of the estrogen receptor alpha (ER-alpha) signaling pathway in the presence of an antagonist (AID 1259383; calls by dose curve; also: top concentration of the series differs between compounds; nearly all actives have a fitted effect of over 15% in size). The method, boiled down:
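Quantitative HTS confirmation: compounds titrated at 15 concentrations onto estrogen-deprived VM7Luc4E2 cells carrying a four-ERE luciferase construct, with ICI-182,780 present at 10.0nM final. Signal is luminescence after 22hr exposure.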

A short description of assay [19]: qHTS assay to identify small molecule agonists of the progesterone receptor (PR) signaling pathway - cell viability counter screen (AID 1346799; calls by dose curve; also: nearly all actives have a fitted effect of over 45% in size). The method, boiled down: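 In parallel with the beta-lactamase readout, cytotoxicity toward PR-UAS-bla HEK293T cells was measured by CellTiter-Glo luminescence following 16 hr compound incubation in 2% charcoal-stripped FBS medium.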

The target of assay [20] is Androgen receptor (Homo sapiens) (UniProt P10275). Kind of assay: qHTS assay to identify small molecule agonists of the androgen receptor (AR) signaling pathway in the presence of an antagonist (AID 1259381; calls by dose curve; also: nearly all actives have a fitted effect of over 15% in size). The gist of the method: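 Luminescent ONE-Glo read, 30min at room temperature, follows 16hr compound exposure (15 concentrations) of MDA-kb2 cells at 37C, 0% CO2, with nilutamide added at 3.0uM final.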
Chain of Androgen receptor (Homo sapiens) (P10275 whole entry, looked up): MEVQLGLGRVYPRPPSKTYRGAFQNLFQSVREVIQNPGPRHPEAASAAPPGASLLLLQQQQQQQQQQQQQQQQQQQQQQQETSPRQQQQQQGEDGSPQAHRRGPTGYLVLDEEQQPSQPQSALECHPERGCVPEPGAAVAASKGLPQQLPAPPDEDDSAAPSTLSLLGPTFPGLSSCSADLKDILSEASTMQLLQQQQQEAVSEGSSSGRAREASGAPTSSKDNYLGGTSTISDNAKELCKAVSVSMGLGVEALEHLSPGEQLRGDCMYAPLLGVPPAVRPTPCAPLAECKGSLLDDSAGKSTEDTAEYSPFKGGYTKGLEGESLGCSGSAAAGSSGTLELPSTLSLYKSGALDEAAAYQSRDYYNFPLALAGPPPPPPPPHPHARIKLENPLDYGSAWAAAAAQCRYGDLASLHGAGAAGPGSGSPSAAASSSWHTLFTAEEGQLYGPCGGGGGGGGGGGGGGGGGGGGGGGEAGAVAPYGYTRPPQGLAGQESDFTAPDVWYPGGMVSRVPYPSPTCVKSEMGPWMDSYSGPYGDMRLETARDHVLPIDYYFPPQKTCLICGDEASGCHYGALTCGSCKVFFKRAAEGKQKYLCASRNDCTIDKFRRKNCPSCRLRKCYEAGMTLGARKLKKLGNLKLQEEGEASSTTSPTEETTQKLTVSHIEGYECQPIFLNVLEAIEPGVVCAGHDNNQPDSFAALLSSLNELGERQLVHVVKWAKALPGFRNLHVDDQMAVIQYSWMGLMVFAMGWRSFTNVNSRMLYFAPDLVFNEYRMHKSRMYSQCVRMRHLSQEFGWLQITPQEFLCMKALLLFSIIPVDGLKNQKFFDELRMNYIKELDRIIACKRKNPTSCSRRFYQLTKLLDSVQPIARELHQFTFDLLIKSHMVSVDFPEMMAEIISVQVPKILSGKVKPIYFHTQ

The structures appear in SMILES notation. Unmarked numbers belong to inactive results. Results filed as inconclusive are left out. Activity calls are given as the source filed them. Unless noted, calls follow the shape of the dose curve; as a rule, active = well fitted curve in the direction sought with a large enough effect in the repeat runs; inconclusive = weak or mixed curves; inactive = no such curve, though single readings can be large; an effect the other way counts as inactive or inconclusive.

Chain of Estrogen receptor (Homo sapiens) (P03372 whole entry, looked up): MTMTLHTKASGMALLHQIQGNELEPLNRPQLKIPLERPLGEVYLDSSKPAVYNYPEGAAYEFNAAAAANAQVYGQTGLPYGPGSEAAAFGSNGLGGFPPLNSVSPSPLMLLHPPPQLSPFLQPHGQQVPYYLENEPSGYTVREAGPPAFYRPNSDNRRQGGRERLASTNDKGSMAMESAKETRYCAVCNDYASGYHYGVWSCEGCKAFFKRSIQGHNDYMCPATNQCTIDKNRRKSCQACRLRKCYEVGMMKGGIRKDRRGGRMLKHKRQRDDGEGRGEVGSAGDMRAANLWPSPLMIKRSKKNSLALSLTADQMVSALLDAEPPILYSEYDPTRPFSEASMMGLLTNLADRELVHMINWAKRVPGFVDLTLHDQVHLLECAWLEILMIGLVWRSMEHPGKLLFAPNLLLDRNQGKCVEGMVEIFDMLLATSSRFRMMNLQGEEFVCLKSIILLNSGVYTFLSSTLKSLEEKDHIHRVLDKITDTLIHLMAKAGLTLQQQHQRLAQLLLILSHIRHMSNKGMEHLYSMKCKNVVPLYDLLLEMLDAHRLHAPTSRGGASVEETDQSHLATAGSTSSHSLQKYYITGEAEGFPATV
Chain of Thyrotropin receptor (Homo sapiens) (P16473 whole entry, looked up): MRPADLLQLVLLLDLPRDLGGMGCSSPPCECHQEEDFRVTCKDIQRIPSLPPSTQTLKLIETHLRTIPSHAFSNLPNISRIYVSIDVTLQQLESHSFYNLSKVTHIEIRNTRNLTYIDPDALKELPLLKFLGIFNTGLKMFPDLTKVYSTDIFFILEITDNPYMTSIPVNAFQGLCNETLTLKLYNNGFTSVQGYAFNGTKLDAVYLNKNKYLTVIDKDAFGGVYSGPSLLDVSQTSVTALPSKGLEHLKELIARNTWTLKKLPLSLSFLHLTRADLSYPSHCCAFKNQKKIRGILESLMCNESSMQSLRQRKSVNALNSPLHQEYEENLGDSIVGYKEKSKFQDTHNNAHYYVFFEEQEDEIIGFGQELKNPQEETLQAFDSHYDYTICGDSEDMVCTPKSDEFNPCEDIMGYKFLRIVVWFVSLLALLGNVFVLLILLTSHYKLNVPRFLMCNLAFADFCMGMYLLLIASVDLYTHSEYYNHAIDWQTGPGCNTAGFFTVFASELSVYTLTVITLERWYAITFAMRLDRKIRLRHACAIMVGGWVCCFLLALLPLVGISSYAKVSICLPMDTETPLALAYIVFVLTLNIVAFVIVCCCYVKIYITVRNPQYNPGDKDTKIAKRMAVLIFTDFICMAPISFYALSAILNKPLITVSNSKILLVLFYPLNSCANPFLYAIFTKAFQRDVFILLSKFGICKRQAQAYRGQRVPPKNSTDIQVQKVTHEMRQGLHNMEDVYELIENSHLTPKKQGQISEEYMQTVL
Chain of Thyrotropin-releasing hormone receptor (Homo sapiens) (P34981 whole entry, looked up): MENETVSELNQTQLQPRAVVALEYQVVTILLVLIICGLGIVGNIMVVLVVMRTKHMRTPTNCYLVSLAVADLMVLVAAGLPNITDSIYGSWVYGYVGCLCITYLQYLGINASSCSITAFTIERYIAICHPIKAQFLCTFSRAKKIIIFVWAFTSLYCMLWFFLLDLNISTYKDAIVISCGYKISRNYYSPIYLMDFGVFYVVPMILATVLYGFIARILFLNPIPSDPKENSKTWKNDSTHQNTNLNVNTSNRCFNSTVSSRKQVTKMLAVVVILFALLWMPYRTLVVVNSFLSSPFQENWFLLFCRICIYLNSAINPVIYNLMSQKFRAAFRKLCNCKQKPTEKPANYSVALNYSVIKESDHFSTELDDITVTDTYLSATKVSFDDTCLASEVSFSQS

For the compound `COCCOc1cc2cc(C(=O)NC3CCN(C(C)C)CC3)n(CC(=O)Nc3ccc(Cl)cn3)c2cn1`, the Potency result in assay [1], in assay [2], in assay [3], in assay [4], in [6] and in [7] was “inactive” throughout. The Potency entry in [8], in assay [9], in assay [10], in [11], in assay [12] and in assay [13] was “inactive” in each case. For the same compound, in [14], the Potency entry was “inactive”. Also, the call in assay [5] and in assay [15] was inactive. Besides, in assay [16], the Potency was 53.9 µM (active).

As for `O=C(O)c1ccc2cc(C(=O)O)ccc2c1`, the Potency result in assay [2], in [3], in assay [17], in [18], in [7] and in [8] was “inactive” throughout. Further, the Potency result in [9], in assay [10], in [11], in assay [12], in assay [13] and in [14] was “inactive” each time. Besides, the Potency entry in assay [16] was “inactive”. Besides, the result in assay [5] and in [15] was inactive.

For the compound `S=c1nccc[nH]1`, the Potency entry in assay [1], in assay [17], in [4], in [18], in assay [7] and in assay [8] was “inactive” each time. In addition, the Potency entry in [10], in assay [11], in assay [12], in [13], in assay [14] and in assay [16] was “inactive” in each case. The call in [15] was inactive.

For `O=[N+]([O-])c1ccc(O)cc1C(F)(F)F`, the Potency entry in assay [1], in [6], in [8], in [10], in assay [11] and in assay [12] was “inactive” throughout. Moreover, the Potency entry in assay [13] and in [14] was “inactive” each time. Besides, the Potency in assay [3] is 30.6 µM (active); in [7], 27.3 µM (active). Moreover, the outcome in assay [5] and in assay [15] was inactive.

In the case of `CCCC1CCC(=O)CC1`, the Potency entry in [2], in assay [3], in assay [17], in [4], in assay [18] and in [7] was “inactive” each time. Further, the Potency entry in [8], in [9], in assay [10], in [19], in assay [11] and in assay [12] was “inactive” each time. Further, the Potency result in assay [13], in assay [14] and in assay [16] was “inactive” each time. Besides, the outcome in assay [15] was inactive.

As for `CNc1ccc([N+](=O)[O-])cc1`, the Potency result in [2], in assay [17], in assay [4], in assay [18], in assay [6] and in [8] was “inactive” throughout. The Potency entry in assay [10], in assay [19], in assay [11], in assay [12] and in [14] was “inactive” throughout. In addition, the results for the Potency in assay [3], in [7] and in assay [9] were 48.7 µM (active), 34.4 µM (active) and 54.6 µM (active), respectively. In addition, the outcome in assay [20], in assay [5] and in assay [15] was inactive.

In the case of `OCCN1CCN(CCCN2c3ccccc3Sc3ccc(C(F)(F)F)cc32)CC1`, the Potency result in assay [1], in assay [18], in assay [6], in assay [7], in assay [8] and in [11] was “inactive” each time. Moreover, the Potency result in assay [12], in assay [13] and in [14] was “inactive” each time. The call in assay [5] and in assay [15] was inactive.

With `CC(C)OC(=O)C(O)(CC(=O)O)CC(=O)O`, the Potency result in assay [2], in assay [3], in assay [17], in assay [4], in assay [18] and in assay [6] was “inactive” in each case. Further, the Potency entry in [7], in [8], in assay [9], in [10], in [19] and in assay [11] was “inactive” in each case. Besides, the Potency result in [12], in assay [14] and in assay [16] was “inactive” in each case. Besides, the outcome in assay [20], in assay [5] and in [15] was inactive.
